From ChEMBL document CHEMBL3988442, “University of Dundee, Small-Polar-MMV Screening Library” (2021)
About 950 (1.4%) of roughly 69,000 compounds showed an effect of 50% or more. The full list was thinned out, with strong results kept by preference.

system: Mycobacterium tuberculosis; assay: Cornell M. t heat shock assay; type: functional, organism-based; design: dose or concentration left out as unconfirmed; also: in the data most compounds retested in dose-response had high values

Structure (SMILES) | Percent Effect
Cn1cc(C[C@H]2[C@H](O)CCN2CC2CC2)cn1.O=C(O)C(F)(F)F | 6.686%
Cc1ccc(CN2CC(O)CN(C(=O)OCC(C)C)CC2=O)cc1 (centres undefined) | 52.29%
O=C(NC1CC1)[C@H]1C[C@H]2OCC[C@H]2N(Cc2cccnc2)C1.O=C(O)C(F)(F)F.O=C(O)C(F)(F)F | 0.4638%
O=c1[nH]c(CCN2CCCC2Cn2cncn2)nc2ccccc12 (centres undefined) | 48.51%
Cc1cccc(CN2CCc3nnc(CN4CCCC4=O)n3CC2)n1.O=C(O)C(F)(F)F | -34.57%
c1ccc(-c2nc(CNCCn3cccn3)cs2)nc1 | -25.33%
CCSCCNc1cc(C)nc2c(C)c(C)nn12 | 105.5%
O=C(CC1CC1)N1CC[C@H]2[C@@H]1CCC(=O)N2c1cccnc1.O=C(O)C(F)(F)F | -6.311%
COc1ccc(-c2n[nH]cc2CNC2CCN(C3CC3)CC2)cc1.Cl | -33.63%
COCCN1CCc2cc(C(=O)NC(C)C)c(NCC3CC3)nc2CC1.O=C(O)C(F)(F)F.O=C(O)C(F)(F)F | -25.1%
CCCC1CCCN(Cc2csc(-c3cnn(C)c3)n2)CC1 (centres undefined) | 101.6%
CN1C(=O)CCN(C(=O)C2CCCCC2)c2ccccc21 | -13.68%
CC(C)c1cc(C(=O)NCC2CCCN(C(C)C)C2)n(C)n1.Cl (centres undefined) | -0.8268%
CNC(=O)CN1CC[C@H]2CN(C(=O)c3ccccc3F)C[C@H]2C1.O=C(O)C(F)(F)F | -22.98%
COc1ccc2c(c1)CN(Cc1ccco1)C(=O)CCN2 | 54.29%
CCc1ccc(C2CCCN2C(=O)NCC(=O)NCC(C)C)o1 (centres undefined) | -12.75%
Cc1nc(CNCC2CN(C)CCO2)cs1 (centres undefined) | -7.018%
Cc1ccc(N2CCO[C@H]3CN(Cc4cccnc4)C[C@H]32)nn1.O=C(O)C(F)(F)F.O=C(O)C(F)(F)F.O=C(O)C(F)(F)F | -30.09%
COc1cc(CNCc2ccnc(N3CCCC3)c2)cc(OC)c1.Cl | 5.029%
Cl.O=C1CC2(CCNCC2)C(=O)N1Cc1ccc(F)cc1 | -13.65%
CCn1ccc(-c2cc(NCCCOc3ccccc3C)nc(C)n2)n1 | 105.6%
CNC(=O)c1ccc2c(c1)C1(CCN(CCOC)CC1)C(=O)N2.O=C(O)C(F)(F)F | -17.93%
O=C(O)C(F)(F)F.O=C(O)[C@]12CCCN(C3CCOC3)C[C@H]1CN(c1nncs1)C2 (some centres undefined) | 32.9%
Cc1cnc(NC(=O)c2cccc(CN(C)Cc3ccno3)c2)s1 | 6.699%
CC(C)(C)c1cc(NC(=O)CN2CCCCC2Cn2cncn2)on1 (centres undefined) | -1.6%
CCC(=O)N1CCN(C(=O)CCn2cccn2)CC1 | 10.75%
CC(C)C(=O)Nc1cc(C(=O)NC2CC(C)(C)NC(C)(C)C2)nn1C | -49.16%
CN(C)S(=O)(=O)N1CCO[C@H]2[C@H](Oc3cccnc3)CC[C@@H]21.O=C(O)C(F)(F)F | -23.12%
CC(C)NC(=O)N(Cc1cc(O)nc2ccccc12)C(C)C | -8.593%
